Measured values reported in PubChem BioAssay (EPA / NIEHS).
Where “and” joins values, the source holds several entries; their conditions need not be identical. Equal entries are not always repeated. Results filed as inconclusive are left out. Some structures have more than one record in an assay (separate samples or runs), and their calls can disagree. Calls of active or inactive are those of the source. The calls were made as follows, unless noted: active = hit-call score of the fitted dose curve at least 0.9, where 1 is the maximum; inconclusive = response in the unintended direction; inactive = score below 0.9.

Tests used:
[1] = target: Peroxisome proliferator-activated receptor gamma (Homo sapiens) (UniProt P37231); assay: NVS_NR_hPPARg: NovaScreen (NVS) Nuclear Receptor Binding Assay for human Peroxisome Proliferator-activated Receptor gamma (PPARg) (AID 2283370)
Procedure, shortened: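 Cell-free binding to extracted PPARg protein, read by fluorescence polarization 2 h after dosing; loss of signal relative to DMSO baseline marks displacement. Primary screen in duplicate at 25 uM, actives retested in concentration series.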

[2] = target: Agonist Androgen Response Element (ARE), AR (gene 367) (UniProt P10275); assay: OT_AR_ARELUC_AG_1440: Odyssey Thera (OT) 24-hour CHO-K1 Luciferase Assay for Agonist Androgen Response Element (ARE) (AID 2283379)
Procedure, shortened: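 Gain-of-signal reporter endpoint: cells (CHO-K1, hamster) are treated 24 h, luciferin/ATP reagent added, and luminescence compared with DMSO baseline.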

[3] = target: Estrogen receptor beta (Homo sapiens) (UniProt Q92731); assay: OT_ER_ERbERb_1440: Odyssey Thera (OT) 24-hour HEK293T Protein-Complementation Assay for Estrogen Receptor-beta/-beta Homodimer (AID 2283380);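 also: scored as signal increase over DMSO baseline for both agonists and antagonists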
Procedure, shortened: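 HEK293T cells stably expressing ER beta LBD (aa 310-547) homodimer fragment-complementation reporter, dosed 24 h. Cells formaldehyde-fixed, Draq5-stained; gain in nuclear (agonist) or nuclear plus cytoplasmic (antagonist) fluorescence versus DMSO read by laser scanning cytometry.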

[4] = target: Estrogen receptor (Homo sapiens) (UniProt P03372); assay: OT_ERa_GFPERaERE_0480: Odyssey Thera (OT) 8-hour HeLa Transcription Induction Assay for Estrogen Receptor (AID 2283381; active = hit-call score of the fitted dose curve at least 0.9, where 1 is the maximum; inactive = score below 0.9)
Procedure, shortened: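 GFP-ERE reporter, HeLa, 8 h exposure. Readout: fluorescence microscopy, high-content image analysis. Fit direction positive vs DMSO negative control.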

[5] = target: Estrogen receptor (Homo sapiens) (UniProt P03372); assay: OT_ERa_GFPERaERE_0120: Odyssey Thera (OT) 2-hour HeLa Transcription Induction Assay for Estrogen Receptor (AID 2283382)
Procedure, shortened: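 Fluorescence microscopy read-out: inducible fluorescent protein reporter in HeLa cells, imaged 2 h post-dose. Signal increase over DMSO negative control fitted as single primary endpoint via high content image analysis.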

[6] = target: Bile acid receptor (Homo sapiens) (UniProt Q96RI1); assay: OT_FXR_FXRSRC1_0480: Odyssey Thera (OT) 8-hour HEK293T Protein-Complementation Assay for Farnesoid X receptor/SRC-1 Co-activator (AID 2283383)
Procedure, shortened: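 Fluorescence intensity read-out, 8 h post-dose, HEK293T protein-fragment complementation; FXR bait and SRC-1 prey each linked to reporter fragments. Activity scored as signal increase over DMSO negative control.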

[7] = target: Bile acid receptor (Homo sapiens) (UniProt Q96RI1); assay: OT_FXR_FXRSRC1_1440: Odyssey Thera (OT) 24-hour HEK293T Protein-Complementation Assay for Farnesoid X receptor/SRC-1 Co-activator (AID 2283384)
Procedure, shortened: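 Fluorescence readout, 24 h post-dose, HEK293T; FXR and SRC-1 fused to complementary reporter fragments, association reconstitutes signal. Positive-direction fit vs DMSO baseline.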

[8] = target: Retinoic acid receptor RXR-alpha (Homo sapiens) (UniProt P19793); assay: OT_NURR1_NURR1RXRa_0480: Odyssey Thera (OT) 8-hour HEK293T Protein Complementation Assay for Nurr1/retinoid X receptor (RXR) (AID 2283385)
Procedure, shortened: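 Read-out: fluorescence from protein-fragment complementation between Nurr1 and RXRα in human HEK293T cells, 8 h after dosing. DMSO served as negative control; increased signal counted as activity.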

[9] = target: Peroxisome proliferator-activated receptor gamma (Homo sapiens) (UniProt P37231); assay: OT_PPARg_PPARgSRC1_0480: Odyssey Thera (OT) 8-hour Protein-Complementation Assay for Peroxisome Proliferator-activated Receptor Gamma / SRC-1 Co-activator (AID 2283387)
Procedure, shortened: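 HEK293T transiently transfected with PPARg and SRC-1 fused to Venus YFP fragments, compounds 8 h at 37C. Fixed, Draq5-stained cells imaged; nuclear/cytoplasmic 488 nm fluorescence ratio over at least 350 cells per image; gain fitted versus DMSO.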

[10] = target: Peroxisome proliferator-activated receptor gamma (Homo sapiens) (UniProt P37231); assay: OT_PPARg_PPARgSRC1_1440: Odyssey Thera (OT) 24-hour Protein-Complementation Assay for Peroxisome Proliferator-activated Receptor Gamma/ SRC-1 Co-activator (AID 2283388)
Procedure, shortened: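 HEK293T cells transiently transfected with PPARg and SRC-1 fused via (Gly4Ser)2 linker to split Venus YFP fragments (IFP1/IFP2) were dosed 24 h; fixed, Draq5-stained, imaged at 488/635 nm; nuclear/cytoplasmic fluorescence ratio scored versus DMSO baseline, gain-of-signal.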

[11] = target: human Norepinephrine Transporter (NET), SLC6A2 (gene 6530) (UniProt P23975); assay: NVS_TR_hNET: NovaScreen (NVS) Transporter Assay for human Norepinephrine Transporter (NET) (AID 2283377);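 also: cell-free membrane protein extracted from CHO cells expressing human NET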;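 as to AC50: displacement of radioligand from human NET seen as loss of scintillation signal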
Procedure, shortened: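 CHO cell extracts expressing the transporter; tritiated or iodinated tracer displaced competitively; filtration plus scintillation readout at 1 h. Single-point duplicates at 25 uM, concentration series for follow-up; activity = signal drop relative to DMSO.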

[12] = CEETOX_H295R_11DCORT: CeeTox H295R High-throughput Steroidogenesis Assay for 11-Deoxycortisol (11DCORT) (AID 2283432; active = hit-call score of the fitted dose curve at least 0.9, where 1 is the maximum; inactive = score below 0.9); details: actives raise or lower the signal
Procedure, shortened: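 H295R cells prestimulated 48 h with 10 uM forskolin, then exposed 48 h to chemical in 0.1% DMSO. 11-Deoxycortisol in medium quantified by HPLC-MS/MS after MTBE extraction; bidirectional fit versus DMSO. MTT viability read in same wells.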

[13] = CEETOX_H295R_OHPREG: CeeTox H295R High-throughput Steroidogenesis Assay for OH-Pregnenolone (OHPREG) (AID 2283434; active = hit-call score of the fitted dose curve at least 0.9, where 1 is the maximum; inactive = score below 0.9); details: actives raise or lower the signal
Procedure, shortened: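 H295R, 10 uM forskolin pre-stim 48 h; test chemical 48 h, 0.1% DMSO final. MTBE extraction, reverse-phase C18 HPLC-ESI+ MS/MS of medium. Gain/loss vs DMSO; viability by MTT in same wells.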

[14] = CEETOX_H295R_OHPROG: CeeTox H295R High-throughput Steroidogenesis Assay for OH-Progesterone (OHPROG) (AID 2283435; active = hit-call score of the fitted dose curve at least 0.9, where 1 is the maximum; inactive = score below 0.9); details: actives raise or lower the signal
Procedure, shortened: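 HPLC-MS/MS quantification of 17alpha-hydroxyprogesterone secreted by H295R cells after 48 h chemical exposure, following 48 h 10 uM forskolin prestimulation. Gain or loss of signal fitted relative to DMSO. Viability checked by MTT in the same wells.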

[15] = CEETOX_H295R_ANDR: CeeTox H295R High-throughput Steroidogenesis Assay for Androstenedione (ANDR) (AID 2283436; active = hit-call score of the fitted dose curve at least 0.9, where 1 is the maximum; inactive = score below 0.9;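 also: human H295R adrenal cells exposed for 48 h with androstenedione measured in medium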); details: actives raise or lower the signal
Procedure, shortened: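 48 h chemical exposure, H295R cells, DMEM/F12 + ITS+ and Nu-Serum. Medium androstenedione: MTBE extraction, C18 reverse-phase HPLC, ESI+ MS/MS. Fit bidirectional vs DMSO; MTT viability in same wells.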

[16] = target: mouse Estrogen Receptor alpha (Era), Esr1 (gene 13982) (UniProt P19785); assay: NVS_NR_mERa: NovaScreen (NVS) Nuclear Receptor Binding Assay for mouse Estrogen Receptor alpha (Era) (AID 2283378);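 also: hit means loss of bound radioligand signal relative to DMSO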
Procedure, shortened: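 Cell-free radioligand binding with extracted mouse Era protein; competitive displacement of radiolabelled ligand, read by filter-based scintillation counting 18 hours after dosing. Loss of signal versus DMSO baseline taken as binding; single screening concentration 25 uM, actives followed in concentration series.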

[17] = target: Retinoic acid receptor RXR-alpha (Homo sapiens) (UniProt P19793); assay: OT_NURR1_NURR1RXRa_1440: Odyssey Thera (OT) 24-hour HEK293T Protein Complementation Assay for Nurr1/retinoid X receptor (RXR) (AID 2283386)
Procedure, shortened: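 Fluorescence PCA read-out; HEK293T; 24 h post-dose; bait/prey fused to reporter fragments; gain-of-signal fit vs DMSO negative control.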

[18] = target: human Dopamine Transporter (DAT), SLC6A3 (gene 6531) (UniProt Q01959); assay: NVS_TR_hDAT: NovaScreen (NVS) Transporter Assay for human Dopamine Transporter (DAT) (AID 2283374);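 also: activity means loss of bound radioligand signal relative to DMSO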
Procedure, shortened: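 hDAT membranes + tritiated/iodinated radioligand, competitive displacement; 1 h; filter scintillation readout. Single conc 25 uM (duplicate), then conc-response for actives. DMSO = negative control.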

[19] = target: rat Serotonin Transporter (SERT), Slc6a4 (gene 25553) (UniProt P31652); assay: NVS_TR_rSERT: NovaScreen (NVS) Transporter Assay for rat Serotonin Transporter (SERT) (AID 2283375)
Procedure, shortened: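 Rat forebrain membranes were incubated with test chemical for 1 hour; radioligand binding to SERT was measured by filter-based scintillation counting. Primary screen ran in duplicate at 25 uM, with actives followed up in concentration series; DMSO served as negative control.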

[20] = tested on: rat Norepinephrine Transporter (NET), gene 83511; assay: NVS_TR_rNET: NovaScreen (NVS) Transporter Assay for rat Norepinephrine Transporter (NET) (AID 2283373)
Procedure, shortened: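 Competitive radioligand displacement at the rat NET using forebrain membrane preparations, 1 h incubation, filter-based scintillation readout. Primary testing in duplicate at a single 25 uM concentration; confirmed actives retested across concentrations.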

Measured: AC50

Sequence of mouse Estrogen Receptor alpha (Era), Esr1 (gene 13982) (P19785 whole entry, looked up): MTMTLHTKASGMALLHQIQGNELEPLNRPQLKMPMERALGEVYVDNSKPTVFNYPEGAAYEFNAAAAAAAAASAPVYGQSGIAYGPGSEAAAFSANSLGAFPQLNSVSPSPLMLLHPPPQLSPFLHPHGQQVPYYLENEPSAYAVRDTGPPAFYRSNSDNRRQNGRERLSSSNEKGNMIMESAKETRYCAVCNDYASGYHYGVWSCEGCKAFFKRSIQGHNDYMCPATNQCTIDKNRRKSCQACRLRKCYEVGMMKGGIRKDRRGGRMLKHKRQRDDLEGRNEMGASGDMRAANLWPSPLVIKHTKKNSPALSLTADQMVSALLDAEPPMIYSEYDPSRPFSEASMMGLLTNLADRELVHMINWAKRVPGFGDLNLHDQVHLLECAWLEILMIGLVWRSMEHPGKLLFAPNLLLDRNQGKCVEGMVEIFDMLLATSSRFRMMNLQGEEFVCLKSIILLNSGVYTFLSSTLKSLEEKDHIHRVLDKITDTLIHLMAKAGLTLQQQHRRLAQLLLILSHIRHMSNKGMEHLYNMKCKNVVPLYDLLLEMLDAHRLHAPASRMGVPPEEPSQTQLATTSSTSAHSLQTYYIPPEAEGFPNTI
Sequence of rat Serotonin Transporter (SERT), Slc6a4 (gene 25553) (P31652 whole entry, looked up): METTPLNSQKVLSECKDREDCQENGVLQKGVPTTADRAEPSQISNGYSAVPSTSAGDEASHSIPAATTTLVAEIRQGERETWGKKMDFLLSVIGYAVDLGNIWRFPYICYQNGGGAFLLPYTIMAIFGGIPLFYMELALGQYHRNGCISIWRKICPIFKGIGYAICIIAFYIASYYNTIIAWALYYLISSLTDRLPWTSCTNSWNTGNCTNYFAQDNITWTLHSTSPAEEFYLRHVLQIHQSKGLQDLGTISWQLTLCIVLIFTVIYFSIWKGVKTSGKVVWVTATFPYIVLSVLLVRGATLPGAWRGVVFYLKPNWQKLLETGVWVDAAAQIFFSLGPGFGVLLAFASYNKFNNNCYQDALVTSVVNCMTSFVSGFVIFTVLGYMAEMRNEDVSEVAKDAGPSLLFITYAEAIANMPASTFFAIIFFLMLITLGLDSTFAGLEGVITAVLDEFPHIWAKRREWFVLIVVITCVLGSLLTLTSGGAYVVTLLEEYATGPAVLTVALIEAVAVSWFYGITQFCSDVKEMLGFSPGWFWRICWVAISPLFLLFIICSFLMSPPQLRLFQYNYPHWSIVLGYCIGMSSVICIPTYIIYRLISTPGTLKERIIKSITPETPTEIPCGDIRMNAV
Sequence of Estrogen receptor (Homo sapiens) (P03372 whole entry, looked up): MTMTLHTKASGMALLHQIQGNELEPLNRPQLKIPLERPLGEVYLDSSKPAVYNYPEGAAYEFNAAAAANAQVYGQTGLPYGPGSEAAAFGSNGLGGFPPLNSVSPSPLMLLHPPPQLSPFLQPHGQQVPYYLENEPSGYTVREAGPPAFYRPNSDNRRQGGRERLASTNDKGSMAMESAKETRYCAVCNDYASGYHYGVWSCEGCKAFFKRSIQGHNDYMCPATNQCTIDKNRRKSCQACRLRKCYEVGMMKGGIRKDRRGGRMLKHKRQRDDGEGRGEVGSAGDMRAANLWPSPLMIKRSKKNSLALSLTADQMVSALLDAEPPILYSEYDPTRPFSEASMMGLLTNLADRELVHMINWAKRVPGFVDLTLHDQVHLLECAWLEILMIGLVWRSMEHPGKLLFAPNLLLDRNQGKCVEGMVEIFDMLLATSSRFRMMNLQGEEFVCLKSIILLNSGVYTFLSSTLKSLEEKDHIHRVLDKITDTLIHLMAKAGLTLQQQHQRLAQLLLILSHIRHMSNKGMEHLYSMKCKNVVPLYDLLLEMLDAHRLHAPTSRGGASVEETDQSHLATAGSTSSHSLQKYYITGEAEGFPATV
Sequence of Bile acid receptor (Homo sapiens) (Q96RI1 whole entry, looked up, the tested form may be a part): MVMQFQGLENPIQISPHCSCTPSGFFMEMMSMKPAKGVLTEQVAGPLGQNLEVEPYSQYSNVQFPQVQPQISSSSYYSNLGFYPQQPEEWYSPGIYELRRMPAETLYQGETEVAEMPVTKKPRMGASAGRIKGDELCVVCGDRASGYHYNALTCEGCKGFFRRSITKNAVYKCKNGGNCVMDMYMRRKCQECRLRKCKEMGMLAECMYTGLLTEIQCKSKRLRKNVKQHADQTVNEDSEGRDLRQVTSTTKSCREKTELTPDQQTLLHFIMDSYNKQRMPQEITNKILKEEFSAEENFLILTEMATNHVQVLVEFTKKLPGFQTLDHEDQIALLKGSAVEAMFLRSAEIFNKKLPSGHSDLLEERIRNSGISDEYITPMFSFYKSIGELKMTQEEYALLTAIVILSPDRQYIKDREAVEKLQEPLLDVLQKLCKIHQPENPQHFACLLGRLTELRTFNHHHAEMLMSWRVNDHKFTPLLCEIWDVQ
Sequence of human Norepinephrine Transporter (NET), SLC6A2 (gene 6530) (P23975 whole entry, looked up): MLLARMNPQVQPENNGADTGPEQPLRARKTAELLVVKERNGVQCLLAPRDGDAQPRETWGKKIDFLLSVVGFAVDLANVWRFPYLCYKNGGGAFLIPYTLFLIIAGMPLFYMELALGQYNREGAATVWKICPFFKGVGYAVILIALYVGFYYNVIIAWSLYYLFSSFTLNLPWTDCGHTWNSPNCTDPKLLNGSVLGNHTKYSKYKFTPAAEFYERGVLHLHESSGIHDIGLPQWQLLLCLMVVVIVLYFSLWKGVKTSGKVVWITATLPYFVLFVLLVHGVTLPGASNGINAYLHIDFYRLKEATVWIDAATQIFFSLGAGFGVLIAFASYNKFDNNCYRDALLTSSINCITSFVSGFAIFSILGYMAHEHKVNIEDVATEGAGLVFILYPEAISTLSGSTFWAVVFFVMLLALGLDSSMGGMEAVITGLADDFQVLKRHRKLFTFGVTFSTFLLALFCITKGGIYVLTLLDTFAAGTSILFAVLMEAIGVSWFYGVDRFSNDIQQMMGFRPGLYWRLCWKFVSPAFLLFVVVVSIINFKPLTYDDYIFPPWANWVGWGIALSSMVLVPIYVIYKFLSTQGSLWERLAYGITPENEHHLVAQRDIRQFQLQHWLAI
Sequence of Retinoic acid receptor RXR-alpha (Homo sapiens) (P19793 whole entry, looked up, the tested form may be a part): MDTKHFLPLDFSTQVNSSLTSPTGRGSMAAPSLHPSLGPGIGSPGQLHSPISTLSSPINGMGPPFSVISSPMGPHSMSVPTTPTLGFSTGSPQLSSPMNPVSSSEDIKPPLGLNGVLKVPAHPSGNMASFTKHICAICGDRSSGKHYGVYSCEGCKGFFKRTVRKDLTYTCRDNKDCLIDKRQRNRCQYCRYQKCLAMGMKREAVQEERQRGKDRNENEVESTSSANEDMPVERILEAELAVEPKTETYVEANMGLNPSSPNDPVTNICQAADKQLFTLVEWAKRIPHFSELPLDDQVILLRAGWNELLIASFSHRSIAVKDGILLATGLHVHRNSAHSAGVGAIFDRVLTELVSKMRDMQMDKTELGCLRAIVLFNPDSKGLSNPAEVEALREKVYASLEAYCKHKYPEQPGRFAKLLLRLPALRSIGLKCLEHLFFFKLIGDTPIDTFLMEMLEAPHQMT
Sequence of Estrogen receptor beta (Homo sapiens) (Q92731 whole entry, looked up, the tested form may be a part): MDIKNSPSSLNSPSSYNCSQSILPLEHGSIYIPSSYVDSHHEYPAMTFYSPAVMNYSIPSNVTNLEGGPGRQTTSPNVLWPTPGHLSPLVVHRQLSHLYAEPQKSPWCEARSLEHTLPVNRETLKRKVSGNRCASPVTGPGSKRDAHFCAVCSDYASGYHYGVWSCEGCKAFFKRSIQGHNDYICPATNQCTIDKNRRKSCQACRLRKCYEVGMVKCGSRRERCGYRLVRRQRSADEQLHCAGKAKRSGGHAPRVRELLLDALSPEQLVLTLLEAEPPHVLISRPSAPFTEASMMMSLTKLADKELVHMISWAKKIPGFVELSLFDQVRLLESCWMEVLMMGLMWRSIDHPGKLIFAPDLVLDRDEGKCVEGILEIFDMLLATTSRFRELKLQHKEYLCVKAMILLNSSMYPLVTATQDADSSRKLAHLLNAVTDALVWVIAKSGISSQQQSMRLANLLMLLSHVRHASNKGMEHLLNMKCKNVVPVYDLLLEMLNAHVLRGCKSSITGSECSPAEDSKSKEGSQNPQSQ
Sequence of human Dopamine Transporter (DAT), SLC6A3 (gene 6531) (Q01959 whole entry, looked up): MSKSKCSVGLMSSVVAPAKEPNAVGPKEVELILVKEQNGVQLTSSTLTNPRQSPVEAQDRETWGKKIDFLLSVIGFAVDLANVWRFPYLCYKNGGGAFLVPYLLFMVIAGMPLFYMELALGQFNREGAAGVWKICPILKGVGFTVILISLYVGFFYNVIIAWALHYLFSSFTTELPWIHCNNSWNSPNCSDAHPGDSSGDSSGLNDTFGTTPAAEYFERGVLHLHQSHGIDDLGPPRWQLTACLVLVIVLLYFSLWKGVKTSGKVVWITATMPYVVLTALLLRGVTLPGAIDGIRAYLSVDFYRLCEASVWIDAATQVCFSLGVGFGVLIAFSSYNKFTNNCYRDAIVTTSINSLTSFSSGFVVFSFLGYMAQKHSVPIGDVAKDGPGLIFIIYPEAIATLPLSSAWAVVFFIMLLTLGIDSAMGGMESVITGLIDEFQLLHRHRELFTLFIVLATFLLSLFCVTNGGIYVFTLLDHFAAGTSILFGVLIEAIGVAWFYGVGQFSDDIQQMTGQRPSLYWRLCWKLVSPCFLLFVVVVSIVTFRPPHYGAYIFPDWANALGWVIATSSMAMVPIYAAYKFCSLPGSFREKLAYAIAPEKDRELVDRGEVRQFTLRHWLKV

CCCCCCCCCC=CCC1CC(=O)OC1=O (stereo unspecified)
inactive: [3] | [4] | [5] | [6] | [7] | [8] | [9] | [10]
active: [1] 25 µM | [2] 21.2 µM

Oc1cc2ccccc2cc1O
inactive: [11] | [12] | [13] | [14] | [15]

CCCCCCCCCCCCOC(=O)c1cc(O)c(O)c(O)c1
active: [16] 12.4 µM | [3] 11.9 µM | [4] 49.2 µM | [5] 84.1 µM
inactive: [1] | [7] | [9] | [10]

CC(O)COc1ccccc1 (stereo unspecified)
inactive: [1] | [11] | [2] | [3] | [17] | [9] | [10]

Clc1ccc2c(Cl)ccnc2c1
active: [11] 25 µM

CN(C)c1ccc(C(=C2C=CC(=[N+](C)C)C=C2)c2ccccc2)cc1
active: [18] 6.41 µM and 3.13 µM | [11] 18.3 µM and 5.15 µM

CCCCCCCCCCCCCCC
inactive: [11] | [3] | [8] | [17]

CN(Cc1cnc2nc(N)nc(N)c2n1)c1ccc(C(=O)N[C@@H](CCC(=O)O)C(=O)O)cc1
inactive: [11] | [16] | [2] | [3] | [4] | [5] | [6] | [7] | [8] | [17] | [9] | [10]
active: [18] 6.69 µM

c1ccc2c(c1)CCC2
inactive: [11]

CCCCCCCCCCCC
active: [1] 0.401 µM | [8] 39.2 µM
inactive: [1] | [17] | [9] | [10]

NC(=NCCCCCCN=C(N)/N=C(\N)Nc1ccc(Cl)cc1)/N=C(\N)Nc1ccc(Cl)cc1
inactive: [2] | [9] | [10]
active: [18] 0.458 µM | [19] 0.322 µM | [11] 0.356 µM | [16] 137 nM and 292 nM | [4] 24.5 µM | [5] 28.6 µM

CC(C)[C@@H]1CC[C@@H](C)C[C@H]1O
inactive: [1] | [3] | [6] | [17] | [9] | [10]

CCCCCCCCCCCC(=O)O
inactive: [1] | [3] | [8] | [17] | [9] | [10]

C[C@]12CC[C@@H]3c4ccc(O)cc4CC[C@H]3[C@@H]1C[C@@H](O)[C@@H]2O
active: [18] 15.4 µM | [3] 0.03 µM | [13] 31.8 µM
inactive: [8] | [17] | [9] | [10] | [12] | [14]

CCCCCc1ccc(O)cc1
active: [18] 6.09 µM | [11] 14.6 µM | [15] 50 µM
inactive: [12] | [13] | [14]

CCOC(OCC)C(=O)c1ccccc1
active: [18] 7 µM

C=CC(C)(CCC=C(C)C)OC(C)=O (stereo unspecified)
inactive: [1] | [16] | [4] | [5] | [7] | [8] | [9] | [10]
active: [6] 76 µM

Cc1cc(C(=C2C=CC(=Nc3ccc(S(=O)(=O)O)cc3)C=C2)c2ccc(Nc3ccc(S(=O)(=O)O)cc3)cc2)cc(S(=O)(=O)O)c1N
inactive: [1] | [2] | [3] | [4] | [5] | [6] | [7] | [9] | [10]

O=C(CCCN1CCC(O)(c2ccc(Cl)cc2)CC1)c1ccc(F)cc1
inactive: [20] | [3] | [6] | [7] | [8] | [17] | [9] | [10]
active: [17] 80.3 µM

CCC(C)c1ccccc1O (stereo unspecified)
inactive: [1] | [3] | [8] | [17] | [9] | [10]

CCCCCCOC(=O)c1ccc(O)cc1
active: [16] 3.82 µM

CC(C)(C)c1ccc(O)c(O)c1
inactive: [11] | [12] | [13] | [14]
active: [11] 18.4 µM

CCCCc1ccc2ccccc2c1S(=O)(=O)O
inactive: [1] | [3] | [4] | [5] | [6] | [9] | [10]
active: [2] 13.3 µM

C=Cc1ccc(O)c(OC)c1
active: [11] 19.1 µM

Oc1cccc2c(O)cccc12
inactive: [11]
active: [18] 25 µM

CCCCN(C)C
inactive: [18]

O=C1OC2(c3ccccc31)c1cc(I)c(O)c(I)c1Oc1c2cc(I)c(O)c1I
active: [19] 0.953 µM | [11] 0.566 µM
inactive: [8]

CCCCCCCCCCCCCC[n+]1ccccc1
inactive: [16]

CCCCCCCCCCCCCCCCCC[N+](C)(C)Cc1ccccc1
active: [19] 7.73 µM | [11] 2.49 µM
inactive: [18]

O=C(c1ccccc1)c1ccccc1
inactive: [18] | [2] | [6] | [8] | [17]

Clc1ccc(Nc2nnc(Cc3ccncc3)c3ccccc23)cc1
active: [18] 0.987 µM | [11] 0.898 µM
inactive: [19] | [12] | [13] | [14]

N=C(N)c1ccc(OCCCCCOc2ccc(C(=N)N)cc2)cc1
active: [18] 4.11 µM | [11] 0.725 µM
inactive: [20] | [4] | [5] | [8] | [9] | [10]
